# Assay outcomes deposited in PubChem by National Center for Advancing Translational Sciences (NCATS).
# Only some compounds are listed: those with a hit (about 11% of all), similar ones and a draw of the others.
# HPGD inh: blocks human HPGD enzyme activity; Potency, µM, for the others: at the highest dose activity change, negative = inhibition, usual class: inhibitors; AID 894; 4.3% of 150,000 active; purified HPGD, NADH fluorescence kinetic, PGE2 substrate; P15428; active means well fitted inhibition curve with a large enough effect, not every such curve was filed as active; inconclusive means small, poorly fitted or top-dose-only effect, or another doubt; inactive means no such curve, though single readings can be large or run the other way; further: potency means the concentration at half of the fitted maximal effect
# Target sequence (P15428 whole entry, looked up): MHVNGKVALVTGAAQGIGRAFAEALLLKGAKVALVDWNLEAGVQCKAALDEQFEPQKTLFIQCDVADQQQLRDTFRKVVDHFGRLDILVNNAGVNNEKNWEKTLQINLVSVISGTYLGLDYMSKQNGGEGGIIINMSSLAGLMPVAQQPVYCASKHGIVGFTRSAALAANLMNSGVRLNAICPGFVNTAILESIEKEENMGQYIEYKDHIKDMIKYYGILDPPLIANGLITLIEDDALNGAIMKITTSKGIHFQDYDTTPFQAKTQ
#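 NADH formation kinetics: reaction with 30 uM PGE2 and 1 mM NAD+ (final), 20 nM enzyme, Tris-HCl pH 8 with Tween 20, after 15 min compound preincubation at room temperature. Fluorescence change, last versus first of five reads.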
# IMPase cell inh: membrane-permeable compound that blocks inositol monophosphatase; 120,000 tested, under 10 active; inhibition (IP1 accumulation), % at 46.1 µM; CHO-M1 cells, IP1 accumulation, HTRF TR-FRET ratio; AID 901; active means well fitted curve in the direction sought with a large enough effect in the signal ratio, not every such curve was filed as active; inconclusive means small, poorly fitted or top-dose-only effect, or a change in a side signal; inactive means no such curve, though single readings can be large or run the other way; the % refers to the signal ratio;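 further: cells stimulated with carbachol in lithium chloride buffer; plate controls were DMSO basal wells for no effect and reference inhibitor wells for full effect; higher means more IMPase inhibition seen as more IP1 and lower FRET ratio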
# Target sequence (P97697 whole entry, looked up): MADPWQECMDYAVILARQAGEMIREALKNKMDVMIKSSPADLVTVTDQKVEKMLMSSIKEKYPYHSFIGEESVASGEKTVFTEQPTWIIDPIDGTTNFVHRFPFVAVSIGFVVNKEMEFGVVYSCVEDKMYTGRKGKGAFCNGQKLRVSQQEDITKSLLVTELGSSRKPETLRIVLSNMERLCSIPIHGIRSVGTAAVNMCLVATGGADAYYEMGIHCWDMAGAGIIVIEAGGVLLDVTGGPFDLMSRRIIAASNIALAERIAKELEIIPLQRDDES
#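 In this qHTS, compounds (final up to 46 uM) act on CHO-M1 cells that are then activated through the M1 receptor with carbachol, in pH 7.4 buffer containing 50 mM LiCl, for 30 min. IP1 accumulation is quantified by the IP-One immunoassay.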
# PNC assembly inh: blocks assembly of the perinucleolar compartment | AID 2417 | PC3M PTB-GFP, PNC prevalence imaging, 16 h; stronger effect = lower value | 3.1% of 140,000 active | activity change (PNC), negative = inhibition, % at 10 µM;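 active means readout at or below -70, meaning at least 70% loss of cells showing the perinucleolar compartment, a nuclear body marking cancer cells; inconclusive means readout between -30 and a set limit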;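 further: plate controls were DMSO wells for no effect and camptothecin positive control wells for full effect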
#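 Read-out is percentage of cells bearing a perinucleolar compartment, from automated 20x imaging of fixed, Hoechst-stained PC3M PTB-GFP cells. Cells were seeded 4 h, then exposed 16 h to compound (23 nl of library stock) in duplicate plates.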
# ALOX12 inhib: inhibitors of human 12-lipoxygenase (ALOX12); P18054; purified 12-hLO, xylenol orange hydroperoxide absorbance; Potency, µM (titrated, usually from 57.1 µM), for the others: at the highest dose activity change, negative = inhibition, actives largely listed as inhibitors; 0.12% of 150,000 active; further: potency means the concentration at half of the fitted maximal effect; nearly all actives have a fitted effect of over 55% in size
#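 Purified human 12hLO (150 nM), preincubated 15 min with compound, then 40 uM arachidonic acid for 30 min, room temperature, Hepes pH 7.0 with 0.01% Triton X-100. Hydroperoxide detected by ferrous iron/xylenol orange; 573/405 nm absorbance ratio gives reaction progress.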
# IMPase Li cell: cell-permeable IMPase inhibitors with lithium potentiation; CHO-M1 cells, IP1 TR-FRET (IP-One), carbachol + lithium; Potency, µM (titrated, usually from 59.4 µM), for the others: at the highest dose activity, negative = IMPase inhibition, most hits filed as inhibitors; 0.35% of 210,000 active; AID 1457;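 further: IP1 builds up when IMPase is blocked and the TR-FRET signal falls; potency means the concentration at half of the fitted maximal effect; plate controls were basal vehicle for no effect and high inhibitor control for full effect; nearly all actives have a fitted effect of over 50% in size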
#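 Test compounds were applied to CHO-M1 cells previously cultured for 16–30 h at 2000 per well. A small lithium amount accompanied them; after 30 min at 37C, IP1 was quantified by TR-FRET.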
# ALDH1A1 block: ALDH1A1 (human) enzyme inhibition | Purified ALDH1A1, NADH fluorescence, propionaldehyde substrate | P00352 | Potency, µM (highest dose often 75.3 µM), inactives show at the highest dose activity, negative = inhibition, hits mostly inhibitors | 7.3% of 220,000 active | AID 1030; active means well fitted inhibition curve with a large enough effect, not every such curve was filed as active; inconclusive means small, poorly fitted or top-dose-only effect, or another doubt; inactive means no such curve, though single readings can be large or run the other way;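 further: potency means the concentration at half of the fitted maximal effect; plate controls were no enzyme wells and a reference inhibitor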
# * marks the source's active call; other numbers are inactive results; ? = inconclusive; · = no result shown; [ ] = remark or other dose. Unless noted, the call rests on the fitted dose curve; in most records, active means well fitted curve in the direction sought with a large enough effect; inconclusive means small, poorly fitted or top-dose-only effect, or another doubt; inactive means no such curve, though single readings can be large; an effect the other way counts as inactive or inconclusive. Unless noted, on the % scale 0 is the no-effect control and ±100 the full control effect.
SMILES,HPGD inh,IMPase cell inh,PNC assembly inh,ALOX12 inhib,IMPase Li cell,ALDH1A1 block
CCOC(=O)C(CC)(CC)/C(C)=N/NC(=O)CC#N,-13%,3,5,5%,29%[38.3 µM],9%
CC(/C=C/c1ccco1)=N\NC(=O)COc1ccc(C)c(C)c1,·,·,·,·,3%,3.5µM*
Cn1c(/C=N/NC(=O)c2ccccc2)nc2ccccc21,?,-2,54,-1%,-7%[38.3 µM],?
Cc1ccc(C(CC(=O)N2CCOCC2)c2ccco2)cc1 (stereo unspecified),20µM*,-5,14,0%,21%[38.3 µM],?
O=C(CSc1ccccc1C(=O)O)c1ccc([N+](=O)[O-])cc1,·,·,·,·,0%,16µM*
CC1CC(=O)C2=C(C1)OC(N)=C(C#N)C2c1coc2ccccc2c1=O (stereo unspecified),-7%,-5,8,-1%,16%[38.3 µM],18µM*
Cc1ccc(NC(=O)N2CCC(c3nc4c(nnn4Cc4cccc(Cl)c4)c(=O)[nH]3)CC2)cc1,2µM*,-4,?,-14%,16%[38.3 µM],-17%
O=C(CSCc1nc2c(nnn2Cc2ccc(F)cc2)c(=O)[nH]1)Nc1c(Cl)cc(Cl)cc1Cl,·,·,·,·,?,2%
CCn1cc(/C=N/O)c(C)n1,0%,3,-2,0%,12%[38.3 µM],4%
COCC(=O)N1CCC2(CCN(Cc3ccncc3)CC2)CC1,-8%,·,·,4%,1%,?
CCCCn1c(SCC(=O)c2ccc(O)c(O)c2)nc2ccsc2c1=O,-5%,-2,-25,-18%,0%,?
O=C(O)Cc1cccnc1,-7%,·,·,8%[11.4 µM],-6%,-4%[13.5 µM]
O=C(Nc1ccc2c(c1)OCCO2)C1CCN(c2nnnn2-c2ccccc2)CC1,-3%,-2,?,-4%,-6%[38.3 µM],3.5µM*
CCOc1c(C)cc2[nH]c(CCC(=O)O)nc2c1C,-2%,?,-119*,6%,4%,2%
O=C(Nc1nc(=S)ss1)c1ccc(Cl)cc1Cl,22µM*,3,21,-1%,-4%[38.3 µM],6.3µM*
CCN1CCC[C@@H]1CNC(=O)c1c(O)c(Cl)cc(Cl)c1OC,·,1,·,-4%,·,·
O=C(O)C(=O)/C=C(\O)c1ccc(Br)cc1,-7%,·,·,-7%[11.4 µM],-13%,-7%[13.5 µM]
COc1ccccc1NC(=O)C(=O)N/N=C(\C)CC(=O)Nc1ccc(OCc2ccccc2)cc1,-14%,-6,87,7%,-2%[38.3 µM],1%
CCSc1nnc(NC(=O)C2CCCCC2)s1,-5%,?,-15,-1%,0%[38.3 µM],-7%
CCCCCCOc1ccc(C(=O)O)cc1C#N,20µM*,·,?,0%,-10%,16%
CN(C)c1oc(-c2ccccc2[N+](=O)[O-])nc1C#N,·,·,·,·,·,10µM*
O=C(/C=C/c1ccccc1)Oc1ccccc1C(=S)N1CCOCC1,·,·,·,·,8%,?
O=C(Nc1ccn(-c2ccccc2)n1)c1ccc(Cl)cc1,-22%,·,50,-6%,10%,5%
CC1=C(C(=O)OCc2ccccc2)C(c2ccc(C3CCCCC3)cc2)NC(=O)N1CCCCCC(=O)O (stereo unspecified),-7%,·,·,-3%,16%,-3%
N#CC1=C(S)N(c2ccc(F)cc2)C(c2cccs2)NC1=O (stereo unspecified),-6%,-4,23,-7%,18%[38.3 µM],3%
SMILES,HPGD inh,IMPase cell inh,PNC assembly inh,ALOX12 inhib,IMPase Li cell,ALDH1A1 block
CCCCCOc1ccc(/C=C/C(=O)Nc2sc(C)c(C)c2C(=O)OCC)cc1OC,·,-2,·,·,·,·
O=C(Cc1cccs1)N/N=C/C=C\c1ccco1,-20%,8,51,-7%,0%,25µM*
O=C(c1ccc2c(c1)OCCO2)N1CCN(c2ccc([N+](=O)[O-])cc2)CC1,·,·,·,·,12%,14µM*
O=C(NCc1ccccc1Cl)C(=O)NCC1OCCN1S(=O)(=O)c1cccs1 (stereo unspecified),·,·,·,·,6%,14µM*
CCCN=Cc1sc2ccc(OCC)cc2c1O,?,-1,9,-22%,4%[38.3 µM],?
COc1ccc(C2=C(Nc3ccccc3)c3ccccc3C2=O)cc1,-7%,-9,?,1%,14%,10%
CCC(C)CCCCC(=O)N[C@@H](CCN)C(=O)N[C@H](C(=O)N[C@@H](CCN)C(=O)N[C@H]1CCNC(=O)C([C@@H](C)O)NC(=O)[C@@H](CCN)NC(=O)[C@H](CCN)NC(=O)[C@H](CC(C)C)NC(=O)[C@@H](CC(C)C)NC(=O)[C@H](CCN)NC1=O)[C@@H](C)O (stereo partly specified),-5%,·,·,-13%[0.00818 µM],-1%,-3%
Cn1c(SCc2cnc(-c3ccccc3)s2)nnc1C1COc2ccccc2O1 (stereo unspecified),25µM*,10,75,1%,3%[38.3 µM],13µM*
COC(=O)CNC(=O)COC(=O)C(Cc1ccccc1)NC(=O)c1ccco1 (stereo unspecified),-4%,8,-115*,6%,-1%[38.3 µM],?
Cc1ccc(S(=O)(=O)Nc2cc3c(C(=O)OCc4ccccc4)c(C)oc3c3ccccc23)c(C)c1,·,0,·,·,·,·
CCC(=O)N1CCc2cc(S(=O)(=O)CCC(=O)Nc3ccc(CC)cc3)ccc21,-7%,3,?,-1%,1%,2%
Cc1cc(OCC(=O)N2CCCC2)cc(C)c1Cl,11µM*,-5,-21,0%,7%[38.3 µM],26%
CN1CCN(c2nc(-c3cccc(C#N)c3)nc3ccccc23)CC1,-6%,·,·,1%,16%,-1%
Cc1cc(Cl)ccc1OCC(=O)Nc1nc(N)nc(N)n1,-7%,·,·,-8%[11.4 µM],9%,15%[13.5 µM]
O=C(CN(CCc1ccccc1)C(=O)CN1C(=O)COc2ccccc21)NCc1ccco1,-9%,-1,3,6%,15%[38.3 µM],8.9µM*
CC(C)(C)c1csc(NC(=O)c2ccc3nccnc3c2)n1,10µM*,3,47,-13%,12%[38.3 µM],?
Cc1ccc(S(=O)(=O)N(CCC#N)C2CCCCC2)c2nsnc12,-18%,·,93,-3%,7%,?
CC(C)(C)c1ccc(S(=O)(=O)CC(O)CSc2nc3c(cc2C#N)CCCC3)cc1 (stereo unspecified),?,-4,-20,-5%,-2%[38.3 µM],2µM*
